# From PubChem BioAssay
# HSF1 inhib – HSF1 inhibition; AID 2098; activity change, negative = inhibition, % at 7.5 µM (by protocol); NIH3T3-HGL HSE-luciferase, MG132-induced, luminescence 8 h; active compounds read low; hit rate 0.77% among 300,000;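 active means more than half of replicate wells show activity change below -50%, luminescence cut by over half; inconclusive means some wells, but at most half, below -50%; inactive means no replicate well below -50%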;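 further: luciferase reports HSF-1 transcriptional activity via heat shock element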
# esBAF inh – inhibitors of esBAF chromatin remodeling in mouse ES cells; AID 602393; reporter increase, % at 12.5 µM; hit rate 2% among 350,000; Bmi1-luciferase knock-in reporter, 24 h; 100% = twice the neutral-well signal; in the data active means activation above about 40%; inconclusive means no clear call, values can overlap the other calls;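 further: a rise in the Bmi1 reporter signal indicates esBAF inhibition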
# Wnt act – activators of Wnt/beta-catenin signaling. Wnt/beta-catenin reporter cell assay, activator, plate reader. activation, % at 9.35 µM. hit rate 1.2% among 300,000. AID 743398; in the data active means activation above about 30%, passing the limit was not always enough; inconclusive means no clear call, values can overlap the other calls
# SMARCA2 act – SMARCA2 function activation, primary screen | AID 652017 | MG213 cells, MMTV-luciferase reporter, dexamethasone, overnight | activation, % at 9.1 µM | hit rate 1% among 370,000; in the data active means activation above about 7.8%
# MITF TRPM1 HTS – activators of MITF-driven TRPM1 promoter activity in SK-MEL-5 cells. SK-MEL-5 TRPM1-promoter luciferase, 24 h; % of positive control, neutral wells = 0. activation, % at 12.5 µM. hit rate 0.75% among 300,000;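 active means mean activation of at least 80% with every replicate also reaching 80%; inconclusive means mean reaches 80% but some replicate falls short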
# HSF-1 act – increases HSF-1 driven luciferase reporter signal. NIH3T3-HGL HSF-1 luciferase reporter, MG132, 8 h; 100% = twice DMSO control signal. activation, % at 9 µM. hit rate 1.7% among 300,000;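 active means mean replicate activation of at least 50% with a set share of replicates each reaching 50%; inconclusive means only one of those two conditions met; inactive means mean below 50% and too few replicates reaching it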
# SMARCA2 conf – SMARCA2 activation, confirmation screen; MG213 cells, MMTV-luciferase with dexamethasone, luminescence, overnight; MG213 cells expressing E1A, Rb sequestered; DMSO wells 0%, reference activator 100%; shares compounds with SMARCA2 act; activation, % at 9.1 µM; hit rate 30% among 3,500; AID 652260;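 active means activation above its plate's cutoff, the mean activation of tested wells plus 3 SD, cut at about 7.9% in these data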
# GAL4-VP16 Luc – counter-screen for SMARCA2 activators: GAL4-VP16 luciferase reporter activation | shares compounds with SMARCA2 act | HEK293 GAL4-VP16 pG5luc reporter, luciferase luminescence; scaled: DMSO wells 0%, SAHA wells 100% | activation, % at 9.1 µM | hit rate 41% among 3,500 | AID 686939;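 active means activation above the solvent-only control well mean plus 3 SD, averaged across control plates, cut at about 5.2% in these data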
# Hits are given with their value; 0 = inactive; ? = inconclusive; - = not tested or not shown; ! = not active in a repeat. Shown are actives, neighbours in structure and some others; about 4.3% of the full set was active somewhere.
SMILES,HSF1 inhib,esBAF inh,Wnt act,SMARCA2 act,MITF TRPM1 HTS,HSF-1 act,SMARCA2 conf,GAL4-VP16 Luc
OCCN(Cc1ccccc1)Cc1ccc(Cl)cc1Cl,0,0,0,8.2,0,0,0,0
COC(=O)C(C(=O)OC)C(CC(=O)c1ccc(C)cc1)c1cc(OC)c(OC)c(OC)c1 (stereo unspecified),0,0,0,0,0,?,-,-
Fc1ccc(/C=N/Nc2nccnc2Cl)cc1,0,0,0,9.5,-,0,8.4,7.8
c1ccc(-c2ccc3c(n2)CCCN3Cc2ccccn2)cc1,-,-,35,8.9,-,-,0,8.7
CCOC(=O)c1c(NC(N)=O)sc(C)c1C,0,0,-,0,0,0,-,-
CCOc1ccc(Nc2nc3c(c(=O)[nH]2)CCCC3)cc1,0,0,0,0,0,0,-,-
CC(CCC(=O)O)C1CCC2C3CCC4C[C@H](O)CCC4(C)C3CC(=O)C12C (stereo partly specified),0,0,0,0,0,0,-,-
O=C(NC(=S)N1CCN(c2ccc(O)cc2)CC1)c1cccs1,0,0,0,0,0,0,-,-
CC(=O)Nc1ccc(C2=NN(CC#N)C(=O)SC2)cc1,0,0,0,0,0,0,-,-
C[C@@H]1CCCCO[C@H](CN(C)Cc2ccc(C(F)(F)F)cc2)[C@H](C)CN([C@@H](C)CO)C(=O)c2cc(NS(=O)(=O)c3cn(C)cn3)ccc2O1,-,0,-,-,-,-,-,-
O=C(Nc1cccc(F)c1)c1ccccc1-c1ccccc1,0,-,-,9.0,0,0,0,0
CC(C)N1CCCCC(NC(=O)c2cccc(C(F)(F)F)c2)C1=O (stereo unspecified),-,-,-,8.8,-,-,0,0
O=C(CC1C(=O)CCCC1=O)c1ccccc1,0,-,0,8.6,0,0,8.1,0
Cc1ccc(NC(=S)NCc2cccs2)c(C)c1,0,0,0,10,0,0,0,0
Cc1nn(-c2cccc(Cl)c2)c2c1C(c1cccnc1)C(C#N)=C(N)O2 (stereo unspecified),0,-,0,0,0,0,-,-
CCOC(=O)N/C(N)=N/c1nc2ccccc2s1,0,57,56,9.9,-,53,8.4,14
CCc1cc2c(=O)c(-c3nc4ccccc4n3C)c(C)oc2c(CN(CC)CC)c1O,0,0,-,0,0,0,-,-
S=C(c1ccc(-c2ccc(Br)cc2)o1)N1CCCCC1,0,48,46,8.1,0,62,16,8.3
CN1C[C@@H]2[C@H](c3ccccc31)[C@H](CO)N2C(=O)C1CCCCC1,-,0,-,-,-,-,-,-
CC(=O)c1ccc(N2CCN(S(=O)(=O)c3ccc4c(c3)C(Cl)(Cl)C(=O)N4)CC2)cc1,-,0,0,10,-,-,0,0
C[C@H]1CN([C@@H](C)CO)C(=O)c2cccc(NS(=O)(=O)c3cn(C)cn3)c2O[C@H]1CN(C)C(=O)Nc1ccc(F)cc1,-,0,-,-,-,-,-,-
O=C(C[C@@H]1CC[C@H]2[C@@H](COC[C@@H](O)CN2C(=O)c2ccccc2F)O1)N1CCN(c2ccccc2)CC1,-,0,-,-,-,-,-,-
C[C@@H]1CN([C@@H](C)CO)C(=O)c2cc(NC(=O)Cn3cnnn3)ccc2O[C@@H]1CN(C)Cc1ccc(Oc2ccccc2)cc1,-,0,-,-,-,-,-,-
CN[C@H]1C[C@H]2c3cc(-c4ccccc4C)ccc3CCN2C[C@H]1[C@H](C)O,-,-,-,9.6,-,-,0,0
CCCc1cc(=O)n2[nH]c(-c3ccc(Br)cc3)cc2n1,0,48,-,8.2,0,0,0,9.2
SMILES,HSF1 inhib,esBAF inh,Wnt act,SMARCA2 act,MITF TRPM1 HTS,HSF-1 act,SMARCA2 conf,GAL4-VP16 Luc
CN1CCN(C(=O)c2cc3c(c(-c4cccc(-c5cccc(F)c5)c4)n2)[C@@H](CCO)N(S(=O)C(C)(C)C)C3)CC1 (stereo partly specified),-,0,-,-,-,-,-,-
CN1CCN(C(=O)C[C@H]2CC[C@@H]3[C@H](COC[C@@H](O)CN3C(=O)Nc3ccc4c(c3)OCO4)O2)CC1,-,0,-,-,-,-,-,-
CCCNC(=O)[C@H]1[C@H](CO)[C@H]2Cn3c(ccc(C4=CCCC4)c3=O)[C@@H]1N2Cc1ccncc1,-,0,-,-,-,-,-,-
CC(C)c1ccc(/C=N/NC(=O)c2c(Cl)cnn2C)cc1,0,-,-,10.8,93.3,0,15.5,0
Cn1c(NCc2ccccc2Cl)nc2ccccc21,0,?,0,0,0,0,-,-
Cc1cnc(C(=O)Nc2nnc(C3CC3)s2)cn1,0,0,0,8.8,-,0,0,0
O=C(CC(c1ccco1)C1CCCCC1=O)c1ccccc1 (stereo unspecified),0,0,0,0,0,0,-,-
CC(=O)Nc1ccc(-c2c(C)cc3oc(=O)cc(-c4ccccc4)c3c2C)cc1,-,0,0,9.2,0,-,0,0
CCN1CCN(Cc2ccc(NC(=O)c3cc(NC(=O)c4cnnc5ccccc45)cc(OC)c3)cc2C(F)(F)F)CC1,0,0,0,14!,-,0,8.7,0
C[C@H]1CN([C@@H](C)CO)S(=O)(=O)c2ccc(-c3cccnc3)cc2O[C@H]1CN(C)Cc1cncnc1,-,0,-,-,-,-,-,-
CCOc1cccc(C=Nc2cc(C)cc(C)c2O)c1O,0,0,0,11.6,0,0,0,0
O=S1(=O)C[C@H](N2CCN(CCO)CC2)[C@@H](COCc2ccccc2)N1,-,0,0,8.1,-,-,0,0
O=C(OCc1csc(-c2ccccc2)n1)C1=NN(c2ccccc2)C(=O)CC1,-,0,0,0,0,-,-,-
C[C@@H]1CN([C@@H](C)CO)C(=O)c2cccc(NC(=O)NC3CCCCC3)c2O[C@@H]1CN(C)C,-,0,-,-,-,-,-,-
Cc1cc(C(=O)c2cccs2)c(N)s1,0,0,0,8.9,0,0,0,0
CC(C)NC(=O)N1C[C@@H]2[C@H](c3ccccc31)[C@H](CO)N2Cc1ccccc1,-,0,-,-,-,-,-,-
CC1(C(=O)OCC(=O)NCc2ccc(Cl)cc2)CC1(Cl)Cl (stereo unspecified),-,0,0,8.6,0,-,0,0
CSc1nc2c([nH]1)c(=S)n(C)c(=O)n2C,-,0,0,8.4,0,-,9.0,0
COc1ccc(C(=O)C2CCCN(S(=O)(=O)N(C)C)C2)c(C)c1 (stereo unspecified),0,0,0,0,0,0,-,-
CN(C(=O)/C=C/c1cnc2ccccc2c1)C1CCCCC1,0,-,0,9.9,0,0,12,11
Cc1noc(C)c1S(=O)(=O)Nc1ccc2c(c1)C(=O)N([C@@H](C)CO)C[C@@H](C)[C@H](CN(C)C(=O)Cc1ccccc1)OCCCC[C@@H](C)O2,-,0,-,-,-,-,-,-
C[C@H](NC(=O)C[C@H]1CC[C@@H]2[C@H](COC[C@H](O)CN2C(=O)Nc2cccc(F)c2)O1)c1ccccc1,-,0,-,-,-,-,-,-
O=C(NCC1OCCc2ccccc21)c1ccc(NC(=O)c2ccc(Cl)cc2Cl)cc1 (stereo unspecified),0,-,0,9.4,0,0,0,0
C=CCn1cnc2c(c1=O)c1nc3ccccc3nc1n2/N=C/c1cccc(OC)c1OC,-,0,0,8.2,0,-,0,0
